Sampled rows, rich in hits. Any-hit rate of the full collection: about 19%.
HT1080-NT tox: qHTS for induction of synthetic lethality in tumor cells producing 2HG: qHTS for the HT-1080-NT fibrosarcoma cell line; HT-1080-NT fibrosarcoma viability, CellTiter-Glo ATP luminescence, 48 h; Potency, µM (highest dose often 46.1 µM), without a hit: top-dose activity, negative = less viability, usual class: cytotoxic; actives 1.6% (n = 360,000);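 note: NT is the 2HG producing partner of a matched IDH1 knockdown line; potency is the fitted concentration of half-maximal effect; 0% = DMSO-treated cells and -100% = media-only wells without cells; nearly all actives have a fitted effect of over 55% in size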
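Toxicity toward the 2HG-producing NT line was scored as %Activity, normalised to DMSO and no-cell wells, from CellTiter-Glo luminescence after 48 hours' treatment.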
TDP1 cell noCPT: qHTS for Inhibitors of human tyrosyl-DNA phosphodiesterase 1 (TDP1): qHTS in cells in absence of CPT; Potency, µM (doses to about 46.2 µM), inactives show at the highest dose activity change, negative = growth inhibition, most hits filed as inhibitors; actives 15% (n = 420,000); AID 686978, 2013; DT40 Tdp1-/- hTDP1 cells, no CPT, ATP luminescence, 48 h; note: potency is the fitted concentration of half-maximal effect; nearly all actives have a fitted effect of over 55% in size
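Camptothecin absent (DMSO only). Human TDP1-complemented DT40 knockout cells, 400 cells/well, 37 °C for minimum 48 hr; ATP measured via CellTiter-Glo, 30 min dark incubation, luminescence.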
HT1080 IDH1KD tx: qHTS for induction of synthetic lethality in tumor cells producing 2HG: qHTS for the HT-1080-IDH1KD cell line; HT-1080 IDH1 knockdown viability, ATP luminescence, 48 h; Potency, µM (series often up to 46.1 µM), inactives show top-dose activity, negative = toxicity, most hits filed as cytotoxic; actives 2% (n = 360,000); AID 686971, 2013;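 note: potency is the fitted concentration of half-maximal effect; 0% = DMSO wells and -100% = cell-free medium wells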
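CellTiter-Glo luminescence after 48 h compound exposure at 37 degrees C of IDH1-knockdown HT-1080 cells in 5% FBS RPMI. %Activity scaled between DMSO wells and cell-free media wells, with curves fitted and assigned curve classes.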
DT40 TDP1 CPT: qHTS for Inhibitors of human tyrosyl-DNA phosphodiesterase 1 (TDP1): qHTS in cells in presence of CPT. Potency, µM (series often up to 46.2 µM), inactives show at the highest dose activity change, negative = growth inhibition, usual class: inhibitors. chicken DT40 Tdp1-/-;hTDP1 cells + 20 nM CPT, ATP luminescence, 48 h. actives 12% (n = 420,000); note: potency is the fitted concentration of half-maximal effect; nearly all actives have a fitted effect of over 55% in size
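Chicken DT40 Tdp1-/- cells stably complemented with human TDP1 were seeded at 400 cells/well in medium containing 20 nM camptothecin, exposed to pin-transferred compounds, and grown at 37 °C for at least 48 hr. Viability was read as ATP luminescence.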
IL1B secr inh: qHTS for Inhibitors of Inflammasome Signaling: IL-1-beta AlphaLISA Primary Screen; THP-1 LPS/ATP IL-1B secretion, AlphaLISA, 16 h; stronger effect = lower value; activity change, % at 57.5 µM; actives 4.7% (n = 360,000); AID 743279, 2014; in the data active = activity change below about -50%; inconclusive = mostly about -30% to -49%
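THP-1 cells pretreated 1 hr with compounds (up to 57.5 uM final), then stimulated with LPS (250 ng/mL final) plus ATP (1.25 mM final); secreted IL-1B measured by AlphaLISA after 16 hr, decreased signal indicating inhibition.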
Numbers without * were called inactive; ? = inconclusive; . = not tested or not shown; [ ] = dose if it differs, or a comment. Unless noted, calls come from the whole dose curve; as a rule, active = well fitted curve in the direction sought with a large enough effect; inconclusive = small, poorly fitted or top-dose-only effect, or another doubt; inactive = no such curve, though single readings can be large; an effect the other way counts as inactive or inconclusive. Unless noted, % is set by controls: 0 for no effect and ±100 for the full control effect.

SMILES | HT1080-NT tox | TDP1 cell noCPT | HT1080 IDH1KD tx | DT40 TDP1 CPT | IL1B secr inh
O=C(CSc1nc(O)c(C2CCCCC2)c(=O)[nH]1)N1CCOCC1 | 2.7% | 1.3% | 6.7% | 9.6% | -5.1
Cc1ccc(NC(=O)Cn2c(=O)ccn(Cc3ccccc3)c2=O)cc1S(=O)(=O)N1CCOCC1 | 0.3% | -0.8% | -0.2% | 4.3% | 27.8
Cc1ccc(S(=O)(=O)NC2=C(N3CCN(Cc4ccccc4)CC3)C(=O)c3ccccc3C2=O)cc1 | -11.1% | 16.4µM* | -8.5% | 23.1µM* | -11.3
COc1ccc(C(=O)Nc2ccnn2C2CCN(C(C)CSC)CC2)cc1 (configuration not stated) | 1.2% | 19.6% | -1.3% | 2.7% | -11.0
COc1ccc(NC(=O)CCS(=O)(=O)c2ccc(OC)cc2)cc1 | -1.3% | ? | 4.7% | -26.9% | -4.0
COc1ccc(NC(=O)Cn2c(=O)oc3cc(Cl)ccc32)c(OC)c1 | 1.2% | 6.51µM* | -3.0% | ? | 10.0
O=C(C1CCN(S(=O)(=O)c2cccc3nsnc23)CC1)N1CCN(c2ccccc2F)CC1 | -3.8% | ? | -3.5% | ? | -0.8
CS(=O)(=O)N1CCC2(CCN(c3ccccc3)CC2)CC1 | . | ? | . | -13.6% | .
N/C(=C\C(=O)c1cc(Cl)ccc1O)C(Cl)(Cl)Cl | 8.2µM* | 3.26µM* | 13µM* | 3.66µM* | 0.0
CCC(=O)N1CCc2cc(CNC(=O)Nc3cc(C)ccc3C)ccc21 | . | -1.3% | . | -3.9% | .
Brc1ccc2ncnc(Nc3ccc(N4CCOCC4)cc3)c2c1 | -24.5% | 9.2µM* | -27.2% | 11.6µM* | -16.4
Cc1ccccc1-c1nnc(CN2CCN(c3cccc(C)c3C)CC2)o1 | . | -25.8% | . | -20.3% | .
O=C(COc1ccccc1)NCC(=O)N/N=C/c1ccc(O)cc1O | ? | 16.4µM* | ? | ? | 119.9
CSc1ccc(Cn2c(C)c(C(=O)NCc3ccco3)sc2=O)cc1 | -7.6% | ? | -11.0% | ? | -101.3*
COC(=O)c1c(F)c(F)c(NCCO)c(F)c1F | 2.7% | -0.1% | 0.0% | -0.8% | 4.9
COc1ccc(NC(=O)CSc2nnc(C3CCCCC3)n2N)c(OC)c1 | 6.3% | 11.7% | 11.6% | -3.5% | 22.9
O=C(CN1C(=O)COc2ccccc21)NCC1CCCO1 (configuration not stated) | 5.6% | -10.4% | 5.0% | -1.1% | 15.0
CC(C)Cc1nc(SCc2cccnc2)c2c(=O)n(C)c(=O)n(C)c2n1 | -20.7% | ? | -28.4% | 18.4µM* | -15.5
COc1ccc(CN2C(=NC(=O)C3CC3)SC3CS(=O)(=O)CC32)cc1 (configuration not stated) | 6.5% | 33.1% | 18.0% | -13.1% | 10.4
CCN(CC)CCNC(=O)CCc1c(C)nc2c(c(C)nn2-c2ccc(C)cc2)c1C | 18.4µM* | 13µM* | ? | 20.6µM* | 0.0
CC1CCCCC1NC(=O)COC(=O)CNC(=O)c1cccc(F)c1 (configuration not stated) | 8.5% | 3.0% | 14.5% | 12.7% | 24.8
Cc1cc(Br)c(OCc2ccc(C(=O)N/N=C/c3ccc[nH]3)cc2)c(Br)c1 | 0.82µM* | ? | 1.03µM* | ? | -61.5*
O=C(c1ccc(S(=O)(=O)Nc2ccccc2F)cc1)N1CCN(c2ccccn2)CC1 | -11.7% | ? | -2.6% | ? | 24.5
Oc1ccccc1N1CCN(C(c2ccccc2)c2ccccc2)CC1 | -19.4% | ? | ? | ? | ?
COc1cc(/C=C(\C#N)c2nc3ccc(C)cc3[nH]2)ccc1OCc1ccc(C)cc1 | . | 8.2µM* | . | 11.6µM* | .
O=C(COC(=O)/C=C/c1ccc(Cl)c(Cl)c1)NC1CCCC1 | 6.3% | -12.1% | 7.5% | 3.4% | 19.9
CCOc1ccc(CCNC(=O)c2c3c(nc4ccccc24)C(=O)N(C2CCCCC2)C3)cc1 | . | 20.6µM* | . | 16.4µM* | .
CN(C)CCN(C(=O)c1ccc(S(=O)(=O)N2CCc3ccccc32)cc1)c1nc2ccc(F)cc2s1 | -1.6% | 0.2% | -2.2% | ? | -21.3
CC(C)n1nnnc1C1c2ccccc2C(=O)N1Cc1cccnc1 (configuration not stated) | 10.1% | -17.2% | ? | -4.7% | 20.6
CC(=O)N1CC(C)Sc2ccc(S(=O)(=O)NCCc3cccc(C)c3)cc21 (configuration not stated) | -17.1% | 14.6µM* | -9.8% | ? | 2.7
